PubChem BioAssay (NCATS)
Results filed as inconclusive are left out. Values without a mark were called inactive. Active and inactive are the calls of the source. Calls come from the whole dose curve; as a rule, active = well fitted cell-killing curve with a large enough effect; inconclusive = small, poorly fitted or top-dose-only effect, or effect the other way; inactive = flat fitted curve, though single readings scatter. Where a SMILES comes first, the peptide text is derived from it.

Each compound was assayed on Es-2 (assay: Primary qHTS to identify gynecologic anti-cancer compounds using libraries of approved drugs and bioactive compounds (AID 1345084; note: nearly all actives have a fitted effect of over 55% in size)). Details: Gynecologic cancer cell panel viability, ATPlite luminescence, 48 h; series mostly up to 57.5 µM; activity change, negative = cytotoxicity: at the top concentration.
Method in brief: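 Cells, 1,000 per well, were allowed to settle for 16 h at 37 C before compound addition. Five concentrations were tested for 48 h, and viability was read by ATPlite luminescence after 15 min at room temperature.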
% is set by controls: 0 for no effect and ±100 for the full control effect.

In order of falling “activity change, negative = cytotoxicity” value:
1. Cc1nn(C)c2c1C(c1ccc(C(F)(F)F)cc1)C(C#N)=C(N)O2 (stereo not drawn)  13.1%
2. CC(C)(C)c1cc(CN2CCN(CC(O)c3ccc(Cl)cc3)CC2)cc(C(C)(C)C)c1O (stereo not drawn)  12.6%
3. COC1=CC(=O)O[C@@H](/C=C/c2ccccc2)[C@@H]1O  12.3%
4. COc1ccc([C@@H]2N[C@H](C(=O)O)Cc3c2[nH]c2ccccc32)cc1CN1CCN(c2ccccc2F)CC1  12.2%
5. Cc1cn2c(N)c(Cl)cc(C(=O)NCC3CCN(CC(C)C)CC3)c2n1  8.11%
6. O=C1N(CC2CCCCN2)CCN1c1ccccc1 (stereo not drawn)  6.93%
7. Cc1cc(Nc2ncc(Cl)c(Nc3ccccc3S(=O)(=O)C(C)C)n2)c(OC(C)C)cc1C1CCNCC1  6.68%
8. Cc1nnc(C(C)C)n1C1CC2CCC(C1)N2CC[C@H](NC(=O)C1CCC(F)(F)CC1)c1ccccc1 (stereo partly drawn)  5.9%
9. Cc1cc(N2CCCCC2)nc2ccccc12  3.32%
10. O=S(=O)(NC1CCNCC1)c1cc(S(=O)(=O)c2ccccc2)ccc1C(F)(F)F  3.04%
11. CC1(C)CC(=O)N(CCCCN2CCN(c3ncccn3)CC2)C(=O)C1  3.03%
12. Nc1nc(CC(=O)Nc2ccc(CCNCC(O)c3ccccc3)cc2)cs1 (stereo not drawn)  2.46%
13. CCOC(=O)N1CCC(NCCNC(=O)c2ccccc2C)CC1  -2.14%
14. C=Cc1cc(O)cc2nc(-c3ccc(O)c(F)c3)oc12  -3.75%

In order of falling “activity change, negative = cytotoxicity” value:
1. COc1cc(/C=C/C(=O)OC2CC(C)=C(C(=O)O)/C2=C/CO[C@@H]2O[C@H](CO)[C@@H](O)[C@H](O)[C@H]2O)ccc1O (stereo partly drawn)  5.57% [at 25.3 µM]
2. COc1cc(C(C)=O)ccc1O[C@@H]1O[C@H](CO[C@@H]2O[C@@H](C)[C@H](O)[C@@H](O)[C@H]2O)[C@@H](O)[C@H](O)[C@H]1O  5.11% [at 25.3 µM]
3. CC1NC(=O)CNC(=O)C(C(C)C)NC(=O)C2CCCN2C(=O)C(C(C)C)NC(=O)C(Cc2c[nH]c3ccccc23)NC1=O (stereo not drawn) (cyclo(GAWVPV); configuration not given here)  2.11% [at 25.3 µM]
4. CC(C)=CCC[C@](C)(O[C@@H]1O[C@H](CO[C@@H]2OC[C@@H](O)[C@H](O)[C@H]2O)[C@@H](O)[C@H](O)[C@H]1O)[C@H]1CC[C@]2(C)[C@@H]1[C@H](O)C[C@@H]1[C@@]3(C)CC[C@H](O[C@@H]4O[C@H](CO)[C@@H](O)[C@H](O)[C@H]4O[C@@H]4O[C@H](CO)[C@@H](O)[C@H](O)[C@H]4O)C(C)(C)[C@@H]3CC[C@]12C  0.756% [at 25.3 µM]
5. CC(=O)[C@@H]1CC[C@]2(C(=O)O)CC[C@]3(C)C(CCC4[C@@]5(C)CC[C@H](O)C(C)(C)C5CC[C@]43C)C12 (stereo partly drawn)  0.61% [at 25.3 µM]
6. COc1cc(/C=C/C(=O)OC(C)(C)C(OC2OC(CO)C(O)C(O)C2O)C(=O)OCc2ccc(OC3OC(CO)C(O)C(O)C3O)cc2)ccc1O (stereo not drawn)  0.123% [at 25.3 µM]
7. CC(=O)OCC1=C[C@H](O)[C@@H]2C(C(=O)O)=CO[C@@H](O[C@@H]3O[C@H](CO)[C@@H](O)[C@H](O)[C@H]3O)[C@H]12  -0.282% [at 25.3 µM]
8. COc1ccc(C(=O)O[C@H]2CC(C)=CC[C@@]3(C)[C@@H](OC(C)=O)C[C@@](O)(C(C)C)[C@H]23)cc1  -2.12% [at 25.3 µM]
9. CC1CCC2(C(=O)OC3OC(CO)C(O)C(O)C3O)CCC3(C)C(=CCC4C5(C)CC(O)C(O)C(C)(C(=O)O)C5CCC43C)C2C1(C)O (stereo not drawn)  -7.63% [at 25.3 µM]

In order of rising “activity change, negative = cytotoxicity” value:
1. O=C(O)C[C@H]1CCC(=O)[C@@H]1C/C=C\CCOC1OC(CO)C(O)C(O)C1O (stereo partly drawn)  -7.28% [at 38.5 µM]
2. COC(=O)[C@@]1(O)C=CC[C@@H]2[C@@]3(C)C[C@@H](c4ccoc4)OC(=O)[C@H]3CC[C@]21C  -2.85% [at 38.5 µM]
3. COc1ccc2c(c1)OC[C@]1(O)c3cc4c(cc3O[C@H]21)OCO4  -2.51% [at 38.5 µM]
4. COc1ccc(C(OC2OC(CO)C(O)C(O)C2O)C(C)O)cc1 (stereo not drawn)  4.26% [at 38.5 µM]
5. C=C1CC[C@H]2[C@@](C)(CCC(O)[C@@]2(C)CO)[C@@H]1C/C=C(/C(=O)O)C(O)CO (stereo partly drawn)  5.42% [at 38.5 µM]
6. C=CC1(C)CC2=CCC3C(C)(C(=O)O)CCCC3(C)C2CC1OC(C)=O (stereo not drawn)  5.49% [at 38.5 µM]

For `N#Cc1ccc2[nH]c(O)c(-c3ccc(CN4CCOCC4)cn3)c2c1`, the Potency was “inactive”.
With `CCn1c2ccccc2c2cc(CNC)ccc21` the Potency was “inactive”.

In order of falling activity change, negative = cytotoxicity:
1. CC1CCC2(C(=O)OC3OC(COC4OC(CO)C(O)C(O)C4O)C(O)C(O)C3O)CCC3(C)C(=CCC4C5(C)CCC(O)C(C)(C(=O)O)C5CCC43C)C2C1(C)O (stereo not drawn)  5.49% [at 11.6 µM]
2. C=C[C@@]1(C)CC(=O)C2[C@](C)(O1)[C@@H](OC(C)=O)[C@@H](O)[C@H]1C(C)(C)CCC[C@]21C (stereo partly drawn)  1.29% [at 11.6 µM]
